ssDAF12 agonist: S. stercoralis DAF-12 nuclear receptor activators, primary screen, cell-based, luminescence, HEK293, GRIP1 co-expression, lit1-tk-luc; Nuclear hormone receptor DAF-12 (Strongyloides stercoralis); HEK293 ssDAF-12/GRIP1 lit1-tk-luc reporter; % of 3 µM dafachronic acid response; activation, % at 6.8 µM; actives 1% (n = 370,000); AID 652126, 2013;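 active = activation above the mean over all tested compounds plus 3 SD, cut at about 0.9% in these data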;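 also: 0% = DMSO-only wells and 100% = 3 µM delta7-dafachronic acid wells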
DAX1 inh-1: DAX1 (NR0B1) inhibitors on StAR promoter, primary screen, cell-based, luminescence, SF-1 (NR5A1), full-length DAX-1; HEK293T StAR-luciferase reporter, SF-1/DAX-1 repression relief; inhibition, % at 6.8 µM; actives 1.1% (n = 370,000); AID 652010, 2013;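 active = inhibition above the mean over all tested compounds plus 3 SD, cut at about 3.6% in these data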;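 also: 0% = DAX-1 cells with DMSO and 100% = cells lacking DAX-1 with DMSO; higher inhibition means more luminescence from relief of DAX-1 repression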
DAX1 inh-2: DAX1 (NR0B1) inhibitors, primary screen, cell-based, HEK293, Gal4-DAX1, luciferase luminescence; HEK293 Gal4-DAX1 luciferase reporter; actives 0.99% (n = 340,000); Nuclear receptor subfamily 0 group B member 1 (Homo sapiens), P51843; inhibition, % at 6.75 µM; AID 504766, 2011;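 active = inhibition above the mean over all tested compounds plus 3 SD, cut at about 4.2% in these data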;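 also: 0% = DAX1-transfected cells with DMSO and 100% = empty-vector control cells with DMSO; inhibition shows as a rise in luminescence from relieved DAX1 repression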
Target sequence (P51843 207-470 limits assumed): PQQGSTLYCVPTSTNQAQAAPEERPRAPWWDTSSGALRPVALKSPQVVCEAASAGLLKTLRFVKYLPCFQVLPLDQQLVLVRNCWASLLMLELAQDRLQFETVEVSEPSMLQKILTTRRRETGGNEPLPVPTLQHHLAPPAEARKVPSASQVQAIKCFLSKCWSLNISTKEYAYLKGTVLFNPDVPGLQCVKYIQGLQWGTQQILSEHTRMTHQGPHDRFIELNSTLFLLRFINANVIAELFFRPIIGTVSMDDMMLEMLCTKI
hcDAF-12 act: H. contortus DAF-12 nuclear receptor activators, primary screen, cell-based, luminescence, HEK293, lit1-tk-luc reporter. HEK293 hcDAF-12 lit1-tk-luc reporter; 0% DMSO, 100% Δ7-dafachronic acid. activation, % at 6.8 µM. actives 1.4% (n = 370,000);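 active = activation above the mean of all tested compounds plus 3 SD, cut at about 5.5% in these data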;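 also: 100% = response to 3 µM Δ7-dafachronic acid high control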
hgDAF12 agonist: H. glycines DAF-12 receptor agonists, primary screen, cell-based, luminescence, HEK293, GAL4 fusion, UAS-luciferase | Nuclear hormone receptor DAF-12 (Heterodera glycines), GAL4 fusion | HEK293 GAL4-hgDAF12 UAS-luciferase reporter, agonist luminescence; normalized to butyrate control | activation, % at 6.8 µM | actives 1.8% (n = 370,000);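 active = activation above a cutoff set at the mean of all screened compounds plus 3 SD, cut at about 10% in these data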;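 also: 0% = DMSO wells and 100% = sodium butyrate wells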
DAX1 inh confirm: DAX1 (NR0B1) inhibitors relieving SF-1 repression, confirmation, cell-based, luminescence, HEK293T, full-length DAX-1, SF-1 activated StAR promoter. AID 652134, 2013. HEK293T StAR-promoter luciferase reporter, SF-1/DAX-1 repression. inhibition, % at 6.8 µM. shares compounds with DAX1 inh-1. actives 87% (n = 2,400);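 active = inhibition above the average of every tested compound plus 3 SD, cut at about 3.8% in these data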;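 also: 0% = DAX-1 cells with DMSO and 100% = no DAX-1 control cells with DMSO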
SF1 AF2mut Luc: StAR reporter signal changes without DAX1, counter-screen for DAX1 inhibitor project, cell-based, luminescence, AF-2 mutant SF-1, transactivation. shares compounds with DAX1 inh-1. HEK293 StAR-luciferase, SF-1 AF2 mutant. inhibition, % at 6.8 µM. actives 78% (n = 2,400);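 active = inhibition above the mean of all tested compounds plus 3 SD, cut at about 3% in these data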;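 also: 0% = DAX-1 transfected cells with DMSO and 100% = cells without DAX-1 with DMSO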
LXR ag: LXR agonists, Gal4 luciferase reporter, confirmation, counter-screen for hcDAF-12 agonist project, cell-based, luminescence, HEK293, H. contortus campaign; shares compounds with hcDAF-12 act; HEK293 Gal4-LXR tk-luc reporter, 24 h; normalized: DMSO 0%, positive control 100%; activation, % at 6.8 µM; 3,400 tested, under 10 active; AID 743027, 2013;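 active = mean percent activation of the reporter above a cutoff set as the average over tested compounds plus their standard deviation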
hcDAF12 conf: H. contortus DAF-12 receptor agonists, confirmation, cell-based, luminescence, HEK293, lit1-tk-luc, triplicate; activation, % at 6.8 µM; AID 743032, 2013; HEK293 hcDAF-12 lit1-tk-luc reporter; % of Δ7-dafachronic acid response; actives 61% (n = 3,400); shares compounds with hcDAF-12 act;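 active = mean activation across triplicate tests above the threshold derived from the earlier primary screen, cut at about 5.5% in these data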;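 also: 0% = DMSO only wells and 100% = 3 µM Δ7-dafachronic acid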
hgDAF12 ag: H. glycines DAF-12 receptor agonists, confirmation, cell-based, luminescence, HEK293, GAL4-LBD fusion; HEK293 GAL4-hgDAF12 luciferase reporter, agonist mode; percent of butyrate response; activation, % at 6.8 µM; actives 80% (n = 3,300); AID 743050, 2013; shares compounds with hgDAF12 agonist;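 active = mean activation over triplicate wells above the hit cutoff derived from the earlier primary screen, cut at about 11% in these data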;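 also: 0% = DMSO low control and 100% = 2 mM sodium butyrate high control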
LXRb DAF12 ctr: LXR agonists, Gal4 luciferase reporter, confirmation, counter-screen for hgDAF-12 agonist project, cell-based, luminescence, HEK293, H. glycines campaign; shares compounds with hgDAF12 agonist; 24 h; activation, % at 6.8 µM; 3,300 tested, under 10 active; AID 743051, 2013;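 active = mean activation of the triplicate above a set limit carried over from the primary screen, none filed active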
* = called active by the depositor; nt = not tested or not shown. Shown are actives, neighbours in structure and some others; about 4.1% of the full set was active somewhere.

SMILES	ssDAF12 agonist	DAX1 inh-1	DAX1 inh-2	hcDAF-12 act	hgDAF12 agonist	DAX1 inh confirm	SF1 AF2mut Luc	hgDAF12 ag	LXRb DAF12 ctr	others
COc1ccc(-c2cc(C(=O)NCc3cccs3)no2)cc1	-1	1	0	4	9	nt	nt	nt	nt
CCOC(=O)CC(NC(=O)c1cccc2c1C(=O)N(Cc1cccnc1)C2)c1ccc(OCC)c(OC)c1 (stereo unspecified)	-2	-1	0	-2	-5	nt	nt	nt	nt
O=C(CSc1ccccn1)N1CCc2ccccc21	0	6.9*	1	2	16*	12*	5.7*	14*	1
Cc1cc(C(=O)Nc2nc(C)c(C(=O)N(C)C)s2)ccc1[N+](=O)[O-]	0	4.6*	1	3	14*	13*	5.4*	11*	1
COC1=C[C@H](C(=O)NC2CCN(Cc3ccccc3)CC2)[C@@]2(C)Cc3ccccc3[C@H]2CC1=O	-2	0	nt	0	-1	nt	nt	nt	nt
COc1ccc2nc(Nc3ccccc3)sc2c1	0	7.3*	3	5	26*	12*	9.5*	14*	1
CCOc1cc(/C=N/NC(=O)CNc2ccc(C)cc2)ccc1OC(=O)c1ccccc1	0	0	-1	1	-1	nt	nt	nt	nt
O=C(CSc1nnc(-c2csc3c2CCCC3)o1)Nc1ccccc1	2.1*	10*	0	14*	18*	19*	7.2*	16*	1	LXR ag=2;hcDAF12 conf=19*
COc1cc(OC)c2c(=O)cc(-c3ccccc3)oc2c1	-1	4.7*	4	3	16*	4.7*	1	9	0
COc1ccc(-c2ccc3ccccc3n2)cc1OC	0	5.3*	1	1	17*	7.4*	3.4*	12*	1
COc1ccc(C(=O)Nc2nc3ccccc3s2)cc1	0	1	-3	3	7	nt	nt	nt	nt
O=C(NCC1CCN(C(=O)C(=O)c2cc3ccccc3o2)CC1)c1ccc2c(c1)OCCCO2	-1	1	nt	0	0	nt	nt	nt	nt
O=C(Cc1nnc(NC(=O)c2ccccc2)s1)N/N=C/c1cccc(O)c1	-1	0	0	-1	1	nt	nt	nt	nt
Cc1cc(C(=O)COC(=O)c2ccc(Cl)c(S(N)(=O)=O)c2)c(C)n1C1CC1	0	8.0*	1	2	14*	8.3*	5.4*	15*	0
CN(C)c1ccc(N=Nc2ccccc2C(=O)OCC(=O)N2CCCC2)cc1	-2	0	0	-1	4	nt	nt	nt	nt
COc1ccc(NC(=O)Nc2ccccc2C(=O)N2CCCC2)cc1OC	-1	1	nt	-1	-2	nt	nt	nt	nt
CC1(c2nnnn2Cc2ccccc2)CCC(=O)N1Cc1ccco1 (stereo unspecified)	-1	0	nt	-1	-1	nt	nt	nt	nt
CCC1CCC/C1=N\NC(=O)c1ccoc1C (stereo unspecified)	0	11*	1	4	17*	0	0	5	0
CCN=c1scc(-c2ccccc2)n1/N=C/c1ccccn1	nt	nt	-4	nt	nt	nt	nt	nt	nt
Cc1cc(C)n2c(NC3CCCC3)c(-c3cc4ccccc4o3)nc2n1	1.2*	5.3*	nt	4	17*	4.2*	2	8	0
CCOC(=O)c1cccc(NC(=O)CN(C)S(=O)(=O)c2cc3ccccc3s2)c1	-2	-1	nt	-2	-1	nt	nt	nt	nt
O=C(Cc1ccccc1)Nc1ccc(N2CCCCC2)cc1	1.7*	5.1*	2	5	25*	14*	7.3*	18*	1
Cc1ccc(O)c(C(=O)CC(=O)c2ccccc2Cl)c1	0	5.0*	5.3*	3	22*	0	2	5	0
CCn1cc(C(=O)O)c(=O)c2cnc(N3CCN(C(=S)Nc4ccccc4)CC3)nc21	-2	0	3	0	0	nt	nt	nt	nt
O=C(CC(=O)c1ccccn1)c1ccccc1	0	6.0*	4	4	14*	8.6*	5.2*	16*	1
CCCNC(=O)Nc1ccc2c(c1)C(=O)N(C)[C@H]1CC[C@@H](CC(=O)OC)O[C@H]1CO2	-1	-1	nt	0	4	nt	nt	nt	nt
C=CCn1c(N)cc(=O)nc1SCC(=O)Nc1ccc(C(=O)OC)cc1	-1	0	0	0	3	nt	nt	nt	nt
CC(C)(C)C(c1nc2ccccc2[nH]1)n1c(-c2cccc(S(C)(=O)=O)c2)nc2ccccc21 (stereo unspecified)	0	16*	nt	3	16*	7.7*	9.5*	12*	0
O=C1C(Cl)=C(N2CCCCCC2)C(=O)N1c1ccc(Cl)cc1	0	-1	0	-1	-1	nt	nt	nt	nt
O=C(O)c1cc(N/N=C/c2ccc3c(c2)OCCO3)ccc1Cl	0	4.6*	-4	3	17*	13*	6.0*	23*	1
